In the library only some 2.7% were active in any assay of this set; here they are far more common.
IDE inh: inhibits human insulin-degrading enzyme in HEK cells. P14735. FAbetaB cleavage, fluorescence polarization. inhibition, % at 5.59 µM. 0.41% of 320,000 active. AID 434962;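 active = percent inhibition above the average of all tested compounds plus 3 SD, set per screening campaign, cut at about 16% in these data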;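 also: IDE supplied by intact live HEK cells; FP after avidin binding of uncleaved biotin substrate so inhibition keeps polarization high; 0% = DMSO wells and 100% = 60 µM reference IDE inhibitor Ii1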
TMEM16A inh: inhibitors of mouse TMEM16A calcium-activated chloride channel; Q8BHY3; HEK293 TMEM16A/YFP iodide influx fluorescence, ionomycin; normalized B-score (activity score, 25-100; higher = stronger inhibition) at 10 µM; 1.2% of 310,000 active;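 active = ratio plate-corrected score three or more library SD toward inhibition, starting fluorescence score within five deviations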;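 also: score derived from kinetic fluorescence span divided by baseline fluorescence per well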
CHT PAM: allosterically activates the human high affinity choline transporter; CHT-expressing cells, membrane potential dye, choline EC20; active compounds read high; LV-AA mutant CHT in HEK293 cells; B-score at 10 µM; 0.49% of 310,000 active;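 active = initial fluorescence not abnormally high and integrated response B-score, plate-corrected, over 3 SD above library mean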
Target sequence (Q9GZV3 whole entry, looked up): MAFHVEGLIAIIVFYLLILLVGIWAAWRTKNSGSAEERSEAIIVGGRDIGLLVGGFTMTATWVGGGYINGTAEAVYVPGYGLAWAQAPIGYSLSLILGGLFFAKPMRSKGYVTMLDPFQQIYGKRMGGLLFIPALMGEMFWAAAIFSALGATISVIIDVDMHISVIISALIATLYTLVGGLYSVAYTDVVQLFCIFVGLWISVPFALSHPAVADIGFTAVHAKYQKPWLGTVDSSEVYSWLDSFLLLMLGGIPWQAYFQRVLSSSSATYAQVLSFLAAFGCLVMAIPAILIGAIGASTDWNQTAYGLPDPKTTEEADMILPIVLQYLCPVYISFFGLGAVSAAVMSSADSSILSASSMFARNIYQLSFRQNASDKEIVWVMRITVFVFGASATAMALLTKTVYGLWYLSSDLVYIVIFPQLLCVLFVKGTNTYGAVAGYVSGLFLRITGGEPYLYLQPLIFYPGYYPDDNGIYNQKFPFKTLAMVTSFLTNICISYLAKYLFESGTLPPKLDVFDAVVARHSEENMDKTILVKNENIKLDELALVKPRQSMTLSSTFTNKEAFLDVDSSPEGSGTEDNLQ
ANO1 activ: mouse TMEM16A channel activation, primary screen | 0.3% of 340,000 active | Q8BHY3 | B-score at 10 µM | AID 623877 | HEK293 TMEM16A/YFP-H148Q/I152L, iodide quench fluorescence; active compounds read low;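 active = fluorescence-ratio B-score plate-corrected deviation score at least 3 library SD below zero, with starting fluorescence score within 5 deviations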;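 also: channel opened by trigger with iodide after compound preincubation; score built on the fluorescence ratio of max minus min over baseline; more negative score means more quench and so TMEM16A activation or potentiation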
CHT block: inhibits the human high affinity choline transporter; CHT-expressing cells, membrane potential dye, choline response; active compounds read low; B-score at 10 µM; 0.86% of 310,000 active; AID 488975;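 active = B-score over 3 SD under the library average, and starting fluorescence ratio not unusually high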;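 also: choline stimulus applied at its EC90 after an EC20 pre-addition; B-score computed on integrated fluorescence ratio after choline addition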
IDE cell activ: IDE (human) activation, cell-based. P14735. HEK cells, FAbeta-B cleavage, fluorescence polarization; 0% vehicle, 100% cell-free pure enzyme wells. activation, % at 5.96 µM. 0.073% of 340,000 active;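 active = activation above the mean of all tested compounds plus 3 SD, set per screening campaign, cut at about 17% in these data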
CHT inh conf: confirmation of human choline transporter CHT inhibitors. shares compounds with CHT block. CHT-expressing cells, choline membrane potential dye; LV-to-AA substituted CHT, HEK293 cells. CHT activity remaining % of control (active compounds read low), % at 10 µM. 70% of 2,400 active. AID 493221;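 active = choline transporter activity left, mean of duplicates at 10 µM, below buffer-only control mean minus 3 SD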;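 also: depolarization triggered by choline at its EC90 following an EC20 pre-addition; 0% = hemicholinium-3 full block and 100% = buffer-only control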
HEK293 CHT ctr: CHT inhibitor counter-screen hit in parental HEK293 cells | shares compounds with CHT block | membrane potential dye, choline response; active = decrease or increase beyond buffer ±3SD | membrane potential ratio readout (active if shifted either direction beyond buffer ±3SD; no single direction) at 10 µM | 4% of 2,400 active | AID 493222;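 also: parental cells lack the transporter so any hit is non-specific; ratio is peak minus trough fluorescence over baseline after EC90 choline challenge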
Active calls of the source: *; i = inactive; · = no result shown.

SMILES | IDE inh | TMEM16A inh | CHT PAM | ANO1 activ | CHT block | IDE cell activ | CHT inh conf | HEK293 CHT ctr
CC(=O)Nc1ccc(Nc2cc(C)c3ccccc3n2)cc1 | -6.6 | i | i | i | -6.45* | 0.3 | 45.6%* | i
Cn1c(SCC(=O)N2CCN(c3ccccc3)CC2)nnc1-c1ccccc1 | -2.5 | i | i | i | -5.27* | -11.6 | 61.6%* | i
CCOC(=O)c1c(/N=C/c2cc([N+](=O)[O-])ccc2O)sc(C)c1C | -3.3 | i | i | i | -5* | 1.0 | i | i
O=S(=O)(c1cccc(-c2nnc(SCc3ccc(Cl)cc3)o2)c1)N1CCCCC1 | 6.2 | i | i | i | i | -3.0 | · | ·
CC1CCC(NC(=O)c2ccc(NC(=O)CC3SC(N4CCCC4)=NC3=O)cc2)CC1 (configuration not stated) | -0.7 | i | i | i | -10.9* | 0.4 | 11.2%* | i
O=C(CSc1nc2ccccc2c(=O)n1C1CC1)NCc1ccccc1 | -0.1 | i | i | i | -5.08* | 2.1 | 67.4%* | i
COc1ccccc1NC(=O)COC(=O)c1ccc(N2CCCC2=O)cc1 | 4.9 | · | · | i | · | 7.8 | · | ·
COC(=O)Nc1ccc(S(=O)(=O)N2CCC(C)CC2)cc1 | 4.4 | i | i | i | i | -1.4 | · | ·
CC(C)C[C@H](NC(=O)OCC1c2ccccc2-c2ccccc21)C(=O)O | · | · | · | i | · | 6.1 | · | ·
CC(C(=O)NCCCn1ccnc1)(c1ccccc1)c1ccccc1 | 1.0 | i | i | i | i | -1.5 | · | ·
C=CCn1c(SCCOC)nc2c1c(=O)[nH]c(=O)n2C | 0.3 | i | i | i | i | -5.1 | · | ·
CN(Cc1ccccc1)c1nc(N)nc(Cl)c1C=O | -2.8 | i | i | i | -5.52* | 1.8 | 33.5%* | i
COc1ccc(NC(=O)C2CC(c3ccccc3O)=NO2)cc1OC (configuration not stated) | 4.7 | i | i | i | i | -3.9 | · | ·
Cc1cnc(C(=O)OCC(=O)N2C(C)CCCC2C)cn1 (configuration not stated) | -1.6 | · | · | i | · | 2.6 | · | ·
COc1ccccc1CNC(=O)COC(=O)CSc1ccc(Cl)cc1 | -7.8 | i | i | i | i | -1.6 | · | ·
CC12CCC(=O)C=C1CCC1C2CCC2(C)C1CC1C3C(=O)N(Cc4ccccc4)C(=O)C3CC(=O)C12 (configuration not stated) | · | · | · | i | · | 0.8 | · | ·
O=C(NNC1=C(C(=O)C(F)(F)F)CCC1)c1cccc(Cl)c1 | -4.0 | 100* | i | i | -9.77* | 2.1 | 40.1%* | i
COc1ccc(-c2nc(C=O)cs2)cc1 | 8.3 | i | i | i | -5.51* | -0.6 | 23.0%* | i
c1ccc2c(c1)-c1ccccc1C2N1CCOCC1 | · | · | · | i | · | -3.5 | · | ·
Cc1ccc(C(=O)N/C(=C\c2cccs2)C(=O)NC2CCCCC2)cc1 | 0.3 | i | i | i | -5.1* | 1.1 | 22.1%* | i
CCN1CCN(C(=O)C2=CC(c3ccc(C)cc3)=NS(=O)(=O)N2C)CC1 | 1.1 | i | i | i | -6.57* | 1.6 | i | i
CC1(C)CC(=O)C=C(Nc2cccc(Cl)c2Cl)C1 | 0.7 | i | i | i | -4.98* | -6.9 | 62.7%* | i
